These results are taken from PubChem BioAssay (NCI).

Test systems include SR leukemia; RPMI-8226 leukemia; OVCAR-8 ovarian; OVCAR-5 ovarian; OVCAR-4 ovarian; SK-OV-3 ovarian; IGROV1 ovarian; OVCAR-3 ovarian; HS 578T breast; NCI/ADR-RES ovarian.
Common to all, as to assay: NCI-60 one-dose screen, 48 h (100 = growth as untreated, 0 = no growth, -100 = all killed)
Holding throughout (settings): 10 µM unless noted

The panel holds about 83,000 compounds, 20% with a hit somewhere; the sample as a whole holds those more often.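 Single-dose data. Exposure time 48 hours. Values below 10 considered active.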 Values without a mark were called inactive. The source made the active and inactive calls.

`Oc1c(I)cc(I)cc1CNCc1ccccn1`: the growth with SR leukemia was 22.1%; in the experiment on RPMI-8226 leukemia it was 30.9%; in the experiment on OVCAR-8 ovarian, 13.8%; in the experiment on OVCAR-5 ovarian it was 61.9%; in the experiment with OVCAR-4 ovarian it was 22.8%; in the experiment with SK-OV-3 ovarian, 28%. In addition, the growth with IGROV1 ovarian was 24.4%; in the experiment with OVCAR-3 ovarian, 20.3%; in the experiment with HS 578T breast, 57.9%; in the experiment with NCI/ADR-RES ovarian, 10.3%.

Consider `Cc1nc2sc(C(=O)Nc3ccc(Br)cc3)c(N)c2cc1C(O)c1ccccc1` (stereo not given), for which the growth was 14.9% with SR leukemia; 55.4% in the experiment on RPMI-8226 leukemia; 75.2% with OVCAR-8 ovarian; 92% in the experiment with OVCAR-5 ovarian; 59.3% in the experiment on OVCAR-4 ovarian; 78.3% with SK-OV-3 ovarian. In addition, the growth in the experiment with IGROV1 ovarian is 75.1%; in the experiment on OVCAR-3 ovarian it was 73.9%; in the experiment on HS 578T breast, 74.1%; in the experiment with NCI/ADR-RES ovarian, 59.7%.

As for `CC(=O)O[C@@H]1C[C@]2(C(C)C)O[C@@]1(C)[C@@H]1CCC(C)=C1[C@@H]2OC(=O)/C=C/c1ccccc1`, the growth in the experiment with SR leukemia is 73.6%; in the experiment on RPMI-8226 leukemia, 76.6%; in the experiment with OVCAR-8 ovarian, 67.5%; in the experiment on OVCAR-5 ovarian it was 98.1%; with OVCAR-4 ovarian, 79.1%; in the experiment on SK-OV-3 ovarian, 89.3%. Besides, the growth in the experiment on IGROV1 ovarian is 94.9%; in the experiment with OVCAR-3 ovarian it was 89.7%; in the experiment on HS 578T breast it was 20%; with NCI/ADR-RES ovarian, 71.9%.

With `Oc1c(Br)cc(Br)c2ccc(Cn3cc(-c4ccc(C(F)(F)F)cc4)nn3)nc12`, the growth in the experiment with SR leukemia was -22.9% (active); in the experiment on RPMI-8226 leukemia, -1.77% (active); in the experiment on OVCAR-8 ovarian, 59.5%; with OVCAR-5 ovarian, 89%; with OVCAR-4 ovarian, 54%; in the experiment on SK-OV-3 ovarian, 110%. Besides, the growth in the experiment on IGROV1 ovarian was 79.6%; in the experiment on OVCAR-3 ovarian, -7.84% (active); with HS 578T breast, 101%; with NCI/ADR-RES ovarian, 105%.

On to `O=C(Nc1nc2ccc(C(=O)N3CCN(/C=C/c4ccccc4)CC3)cc2s1)c1ccc(NCCc2ccccc2)c([N+](=O)[O-])c1`, for which the growth was -13.7% (active) in the experiment with SR leukemia; 18.5% in the experiment on RPMI-8226 leukemia; 68.4% in the experiment with OVCAR-8 ovarian; 83.6% in the experiment with OVCAR-5 ovarian; 42.9% with OVCAR-4 ovarian; 62.9% in the experiment with SK-OV-3 ovarian. Also, the growth is 64.3% with IGROV1 ovarian, 59.3% with OVCAR-3 ovarian, 69% in the experiment on HS 578T breast and 70.2% in the experiment on NCI/ADR-RES ovarian.

As for `COc1ccc(-c2ccc(=O)oc2-c2cc(OC)c(OC)c(OC)c2)cc1O`, the growth in the experiment with SR leukemia is 0.907% (active); in the experiment on RPMI-8226 leukemia it was 9.69% (active); with OVCAR-8 ovarian, 14.2%; in the experiment with OVCAR-5 ovarian, 22.8%; in the experiment with OVCAR-4 ovarian, 39.8%; in the experiment with SK-OV-3 ovarian it was 25.9%. In addition, the growth in the experiment on IGROV1 ovarian is 3.86% (active); in the experiment on OVCAR-3 ovarian, -72.7% (active); in the experiment on HS 578T breast it was -2.33% (active); in the experiment on NCI/ADR-RES ovarian it was 12.9%.

Consider `CCCC/C(CC)=N\NS(=O)(=O)c1ccc([N+](=O)[O-])cc1`, for which the growth in the experiment with SR leukemia is 97.5%; in the experiment on RPMI-8226 leukemia, 101%; in the experiment with OVCAR-8 ovarian, 100%; in the experiment with OVCAR-5 ovarian, 94.6%; with OVCAR-4 ovarian, 100%; in the experiment with SK-OV-3 ovarian, 95.9%. Moreover, the growth in the experiment with IGROV1 ovarian was 105%; in the experiment with OVCAR-3 ovarian, 107%; in the experiment with HS 578T breast it was 103%; with NCI/ADR-RES ovarian, 104%.

Turning to `CC1(C)COB(OCC(C)(C)COB2OCC(C)(C)CO2)OC1`, the growth with SR leukemia was 102%; with RPMI-8226 leukemia, 118%; in the experiment with OVCAR-8 ovarian it was 100%; in the experiment with OVCAR-5 ovarian, 108%; with OVCAR-4 ovarian it was 113%; in the experiment with SK-OV-3 ovarian, 109%. Also, the growth with IGROV1 ovarian was 105%; in the experiment on OVCAR-3 ovarian, 110%; with HS 578T breast, 108%; in the experiment on NCI/ADR-RES ovarian, 109%.

On to `Cc1cn(-c2cc(NC(=O)c3cncc(C#Cc4cnc(N)c5ncccc45)c3)cc(C(F)(F)F)c2)cn1`, for which the growth with SR leukemia was 62.7%; with RPMI-8226 leukemia, 50.9%; in the experiment with OVCAR-8 ovarian, 64.5%; with OVCAR-5 ovarian, 60.3%; in the experiment on OVCAR-4 ovarian, 76.3%; in the experiment on SK-OV-3 ovarian, 106%. Further, the growth in the experiment with IGROV1 ovarian is 62.3%; with OVCAR-3 ovarian it was 92.1%; with HS 578T breast it was 60.1%; with NCI/ADR-RES ovarian it was 86.9%.

Consider `CC1OC(n2c3ccccc3c3c4c(c5c6ccccc6[nH]c5c32)C(=O)N(CCN2CCCC2)C4=O)CC(O)C1O` (stereo not given), for which the growth in the experiment on SR leukemia is -2.62% (active); with RPMI-8226 leukemia it was 5.56% (active); with OVCAR-8 ovarian it was 53.1%; in the experiment with OVCAR-5 ovarian, 78.1%; in the experiment with OVCAR-4 ovarian, 22.9%; in the experiment on SK-OV-3 ovarian it was 32.1%. Moreover, the growth in the experiment with IGROV1 ovarian is 48.9%; in the experiment on OVCAR-3 ovarian, 60.2%; in the experiment with HS 578T breast it was 58.2%; in the experiment on NCI/ADR-RES ovarian it was 54.1%.

As to `O=C(Nc1cccc(Cl)c1)Nc1cccc(Cn2c(=O)[nH]c3ccc(Oc4ncccn4)cc3c2=O)c1`, the growth with SR leukemia was 21.4%; in the experiment with RPMI-8226 leukemia, 25.3%; in the experiment with OVCAR-8 ovarian, 37.4%; in the experiment on OVCAR-5 ovarian it was 81.7%; in the experiment with OVCAR-4 ovarian, 13.3%; in the experiment with SK-OV-3 ovarian it was 70.7%. The growth was 62% with IGROV1 ovarian, 33.5% with OVCAR-3 ovarian, 51.8% in the experiment with HS 578T breast and 95.5% with NCI/ADR-RES ovarian.

Turning to `COc1cccc(/C=C2\COc3ccc(O)c(O)c3C2=O)c1`, the growth in the experiment with SR leukemia is 12.6%; in the experiment on RPMI-8226 leukemia it was -7.52% (active); in the experiment on OVCAR-8 ovarian, 10.7%; in the experiment with OVCAR-5 ovarian it was -2.7% (active); with OVCAR-4 ovarian, 26.9%; with SK-OV-3 ovarian, 86.2%. Moreover, the growth is -31.1% (active) in the experiment with IGROV1 ovarian, -28.3% (active) with OVCAR-3 ovarian, 20.4% in the experiment with HS 578T breast and 2.6% (active) in the experiment with NCI/ADR-RES ovarian.

On to `O=C1c2c(c3c4ccccc4[nH]c3c3ccc4ccccc4c23)C(=O)N1CCN1CCOCC1`, for which the growth in the experiment with SR leukemia is 13.1%; with RPMI-8226 leukemia, 7.91% (active); with OVCAR-8 ovarian it was 31.5%; with OVCAR-5 ovarian it was 71.7%; in the experiment on OVCAR-4 ovarian, 57.7%; in the experiment on SK-OV-3 ovarian it was 81.2%. In addition, the growth is 30% with IGROV1 ovarian, 44.1% in the experiment on OVCAR-3 ovarian, 62.5% in the experiment with HS 578T breast and 21.1% with NCI/ADR-RES ovarian.

`CCCCCCCCCCC(CN(CC)CC)C(O)c1ccccc1` (stereo not given): the growth in the experiment with SR leukemia is -17.6% (active); in the experiment on RPMI-8226 leukemia, 9.59% (active); in the experiment with OVCAR-8 ovarian it was 53.6%; with OVCAR-5 ovarian, 49.7%; in the experiment on OVCAR-4 ovarian it was 47.5%; in the experiment with SK-OV-3 ovarian, 54.9%. In addition, the growth in the experiment on IGROV1 ovarian was 40.7%; with OVCAR-3 ovarian it was 37.7%; with HS 578T breast, 45%; in the experiment with NCI/ADR-RES ovarian, 33.6%.
